Compound activity from PubChem.
This is a sample that favours compounds with a hit; in the whole collection about 3.4% have one here.
PKM2 activator = activators of human pyruvate kinase M2 | Potency, µM (top dose mostly 57.5 µM), for the others: top-dose activation, actives largely listed as activators | 0.34% of 260,000 active | purified PKM2, Kinase-Glo ATP luminescence, activation; response scale: 0% is enzyme alone, no compound; note: % is set by controls: 0 for no effect and ±100 for the full control effect; nearly all actives have a fitted effect of over 55% in size
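Kinase-Glo luminescence reports ATP generated from ADP (0.1 mM) and PEP (0.5 mM) by purified hPK-M2 after 1 h at room temperature, pH 7.2 imidazole buffer; intermediate enzyme activity allows detecting inhibitors and activators.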
Mito fusion yeast = blocks mitochondrial division or promotes mitochondrial fusion | S. cerevisiae fusion-defective mutant growth rescue, CellTiterGlo 48 h | Potency, µM (series often up to 46.1 µM), without a hit: top-dose growth rescue (activation), actives largely listed as activators | 0.23% of 320,000 active | AID 485298; note: % of control where 0% means no effect; nearly all actives have a fitted effect of over 45% in size
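Compounds are tested for their ability to restore growth of mitochondrial fusion-defective yeast strains at non-permissive 37C in YPEG medium over 48 hours. Viability is quantified by luciferase luminescence.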
GLS inhibitor = inhibitors of human glutaminase (GLS); GLS enzymatic activity, qHTS titration; Potency, µM (highest dose often 45.5 µM), inactives show at the top dose activity change, negative = inhibition, actives largely listed as inhibitors; 0.21% of 410,000 active; AID 624170; note: % is set by controls: 0 for no effect and ±100 for the full control effect
Target sequence (O94925 whole entry, looked up): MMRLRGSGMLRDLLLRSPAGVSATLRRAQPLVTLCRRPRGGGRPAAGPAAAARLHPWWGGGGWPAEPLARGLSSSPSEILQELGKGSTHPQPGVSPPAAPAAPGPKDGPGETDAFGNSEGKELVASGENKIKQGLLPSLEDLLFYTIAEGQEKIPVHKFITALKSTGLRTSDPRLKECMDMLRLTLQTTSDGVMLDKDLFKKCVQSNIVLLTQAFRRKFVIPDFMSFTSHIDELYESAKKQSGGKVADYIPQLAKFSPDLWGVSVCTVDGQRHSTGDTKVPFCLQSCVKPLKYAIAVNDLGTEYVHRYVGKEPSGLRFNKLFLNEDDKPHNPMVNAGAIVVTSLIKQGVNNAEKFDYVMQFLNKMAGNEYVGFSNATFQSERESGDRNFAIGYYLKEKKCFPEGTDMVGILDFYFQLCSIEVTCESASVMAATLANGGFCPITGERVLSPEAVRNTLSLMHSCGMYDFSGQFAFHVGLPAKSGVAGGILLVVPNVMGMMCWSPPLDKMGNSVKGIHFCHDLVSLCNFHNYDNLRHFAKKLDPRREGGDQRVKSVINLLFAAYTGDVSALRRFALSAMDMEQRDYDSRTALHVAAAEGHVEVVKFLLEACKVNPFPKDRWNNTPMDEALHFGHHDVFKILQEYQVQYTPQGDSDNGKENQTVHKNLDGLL
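Glutamate formation by hKGA was monitored fluorometrically using coupled glutamate oxidase, HRP and Amplex Red. Substrate was added as 1 mM L-glutamine solution; incubation was 30 min at RT after an initial read.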
GCN5L2 inh = blocks human GCN5L2 histone acetyltransferase. GCN5L2 HAT assay, ThioGlo1 CoA-SH fluorescence. Potency, µM (highest dose often 58.9 µM), without a hit: at the highest dose activity change, negative = inhibition, usual class: inhibitors. 0.21% of 390,000 active. AID 504327; note: % is set by controls: 0 for no effect and ±100 for the full control effect
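Free CoA generated was detected with ThioGlo1 (50uM) fluorescence at Ex340nm/Em540nm, read immediately and after 20 min at room temperature. Enzyme, 20 nM in HEPES pH 7.5 buffer, saw compounds 15 min before adding 75uM H3(1-25) peptide and 70uM acetyl-CoA.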
VDR inh = inhibitors of human vitamin D receptor; VDR-SRC2-3 peptide fluorescence polarization, 2 h; Potency, µM, for the others: max response, negative = inhibition, hits mostly inhibitors; P11473; 0.93% of 400,000 active; note: % is set by controls: 0 for no effect and ±100 for the full control effect
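Inhibition of the VDR/SRC2-3 peptide interaction is quantified by fluorescence polarization. Compounds (23 nl, pintool) incubate with the reagents for 2 hours at ambient room temperature.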
PLK1 PBD inh = blocks phosphopeptide binding to human PLK1 polo-box domain | 2.8% of 360,000 active | Potency, µM, for inactives: max response, negative = inhibition, actives largely listed as inhibitors | Plk1 PBD binding of FITC phosphopeptide, fluorescence polarization; note: series mostly up to about 57 µM; % is set by controls: 0 for no effect and ±100 for the full control effect; nearly all actives have a fitted effect of over 65% in size
VDR inh confirm = inhibits human vitamin D receptor, primary hit validation; shares compounds with VDR inh; VDR-coactivator inhibition assay, qHTS confirmation; Potency, µM, most hits filed as inhibitors; 89% of 840 active
VDR FP fluor = blocks human VDR-coactivator binding in fluorescein assay | Potency, µM (series often up to 57.1 µM), for inactives: top-dose activity change, negative = inhibition, hits mostly inhibitors | VDR-coactivator binding, fluorescein fluorescence polarization | shares compounds with VDR inh | 48% of 840 active | AID 602200
VDR bla reporter = inhibits human VDR in beta-lactamase reporter cells | shares compounds with VDR inh | 23% of 840 active | Potency, µM (titrated, usually from 46.1 µM), for inactives: top-dose activity change, negative = inhibition, most hits filed as inhibitors | VDR beta-lactamase reporter cells, FRET ratio; cells co-treated with VDR agonist LG190178 | AID 602202; note: % is set by controls: 0 for no effect and ±100 for the full control effect
VDR viability = counter-screen for vitamin D receptor inhibitors: cytotoxicity | shares compounds with VDR inh | cytotoxicity counter-screen, cell viability, qHTS | Potency, µM (doses to about 48.3 µM), without a hit: at the highest dose activity change, negative = cytotoxicity, most hits filed as cytotoxic | 18% of 840 active;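 note: plate controls were DMSO for no effect and high-concentration cycloheximide for full effect; nearly all actives have a fitted effect of over 75% in size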
Numbers without * were called inactive; ? = inconclusive; . = no result given. Calls come from the whole dose curve; as a rule, active = well fitted curve in the direction sought with a large enough effect; inconclusive = small, poorly fitted or top-dose-only effect, or another doubt; inactive = no such curve, though single readings can be large; an effect the other way counts as inactive or inconclusive. Potency is the fitted concentration of half-maximal effect.

SMILES	PKM2 activator	Mito fusion yeast	GLS inhibitor	GCN5L2 inh	VDR inh	PLK1 PBD inh	VDR inh confirm	VDR FP fluor	VDR bla reporter	VDR viability
CC1(C)CC(=O)c2c(oc3cc4c(cc23)OCO4)C1	-2%	.	.	.	.	.	.	.	.	.
CCOc1cc(/C=C2\C(=O)ON=C2c2ccccc2)cc(Br)c1O	.	-9%	8.9µM*	1%	25µM*	?	3.8*	179%	?	-11%
COC(=O)c1c(NC(=O)C2c3ccccc3Oc3ccccc32)sc2c1CCC(C(C)(C)C)C2 (stereo not given)	.	.	-19%	-7%	-28%	.	.	.	.	.
Cn1cnc([N+](=O)[O-])c1S(=O)(=O)c1cccc(Cl)c1	4%	-23%	2%	1%	45µM*	?	?	25µM*	?	10µM*
Cc1sc(NC(=O)c2ccccc2)c(C(=O)c2ccccc2)c1C	-5%	27%	-14%	-14%	56µM*	6.7µM*	19*	8.9µM*	23%	20%
CCCCOC(=O)C(C)Nc1n[nH]c(=O)[nH]c1=O (stereo not given)	-9%	3%	-4%	-4%	6%	-3%	.	.	.	.
COc1cccc(Cn2ncc3c4sc(Br)cc4n(C)c3c2=O)c1	.	0%	.	7%	.	.	.	.	.	.
O=C1c2ccccc2C(=O)N1CCCCCCc1ccccc1	.	28%	-10%	-5%	-9%	-3%	.	.	.	.
C/C(=N\N=C1\NC(=O)CC(C(=O)O)S1)c1ccc(F)cc1 (stereo not given)	2%	-2%	2%	-6%	-14%	-5%	.	.	.	.
O=c1c(O[C@@H]2O[C@H](CO)[C@H](O)[C@H](O)[C@H]2O)c(-c2ccc(O)c(O)c2)oc2cc(O)cc(O)c12	8%	-5%	.	-6%	.	.	.	.	.	.
Cc1ccc(NC(=O)C2CC(=O)Nc3ncnn32)c(C)c1 (stereo not given)	-1%	-2%	-8%	1%	-19%	-11%	.	.	.	.
COc1cccc(C(=O)NCC(c2ccc(N(C)C)cc2)N2CCc3ccccc32)c1 (stereo not given)	.	.	34%	-2%	-2%	.	.	.	.	.
O=c1nc(/C=C/c2cc([N+](=O)[O-])ccc2Cl)cc(C(F)(F)F)[nH]1	-18%	-1%	5%	?	?	-27%	3.2*	3.2µM*	?	-6%
CCSc1nc2cc(S(=O)(=O)N3CCOCC3)ccc2o1	.	.	-20%	?	25µM*	3µM*	9.5*	?	-1%	24%
Cc1ccccc1N1C(=O)c2sc3nc4c(c(=O)n3c2C1=O)CCC4	10%	3%	3%	-9%	?	8.4µM*	20*	25µM*	?	0%
CCCCNC(=O)c1nc(C2CCNCC2)oc1-c1ccccc1	.	.	.	.	.	3%	.	.	.	.
COc1cc(Br)cc(CN2CCN(C/C=C/c3ccccc3)CC2)c1O	0%	2%	-1%	-7%	-12%	3%	.	.	.	.
COC1=C(C)C(O)=C(C(=O)/C=C/c2ccccc2)C(=O)C1(C)C	3%	-31%	5%	-12%	20µM*	-3%	17*	20µM*	?	-3%
O=S(=O)(Nc1cc2nc3ccccc3nc2n1Cc1ccccc1)c1ccc(Cl)cc1	10%	-1%	-8%	?	40µM*	?	30*	33%	?	?
Cc1cc(C)c2c(=O)n3c(nc2c1)C(CC(C)C)NC(=O)c1cccnc1-3 (stereo not given)	.	.	-4%	.	.	-3%	.	.	.	.
C/C(=N\Nc1ccc(C(=O)O)cc1)c1ccc(Br)cc1	1%	4%	-18%	-10%	-18%	-26%	.	.	.	.
Cc1csc(NC(=O)CSc2sc3c(O)cc(=O)[nH]c3c2C#N)n1	11%	-11%	2%	-12%	19%	?	.	.	.	.
CC(C)(C)c1ccc(NC(=O)c2cc(C3CCCN(C(=O)CCc4ccccc4)C3)on2)cc1 (stereo not given)	.	.	0%	.	.	-2%	.	.	.	.
COc1ccc(NC(=O)CSc2nc(-c3cccs3)cc(C(F)(F)F)n2)cc1OC	.	.	-13%	-3%	5%	.	.	.	.	.
Cc1c(C(=O)Nc2nc(-c3ccccn3)cs2)oc2ccccc12	.	0%	0%	-2%	89µM*	12µM*	21*	-13%	?	?
SMILES	PKM2 activator	Mito fusion yeast	GLS inhibitor	GCN5L2 inh	VDR inh	PLK1 PBD inh	VDR inh confirm	VDR FP fluor	VDR bla reporter	VDR viability
CC(=O)c1sc(N/N=C2\CC3CCC2(C)C3(C)C)nc1C (stereo not given)	15%	4%	4%	-2%	-12%	?	.	.	.	.
Cc1[nH]n(-c2ncc(-c3ccccc3)s2)c(=O)c1C(c1ccc(Cl)cc1)C(C#N)C#N (stereo not given)	-1%	-4%	-32%	-29%	35µM*	3.8µM*	6.7*	?	20%	-5%
Cc1ccc(Oc2c(C(N)=O)cc([N+](=O)[O-])cc2[N+](=O)[O-])cc1	0%	11%	14%	-3%	28µM*	21µM*	11*	13µM*	?	5.6µM*
O=C(CSc1nc2cc(S(=O)(=O)N3CCOCC3)ccc2o1)Nc1c(F)cccc1F	2%	3%	21%	-22%	18µM*	2.7µM*	11*	7.1µM*	2%	5%
CCOc1ccc(C(=O)CC(C(=O)O)N2CCN(Cc3ccccc3)CC2)cc1 (stereo not given)	.	-6%	5%	-2%	50µM*	-23%	24*	28µM*	27%	-25%
CC1(C)CC=C(O[Si](C)(c2ccccc2)c2ccccc2)CC1	.	.	.	.	3%	.	.	.	.	.
CS(=O)(=O)N1CCN(CC(=O)NC2CCCCC2)CC1	-3%	-1%	-11%	0%	3%	-10%	.	.	.	.
CCOC(=O)COc1ccc(/C=C/[N+](=O)[O-])c(OCC(=O)OCC)c1	12%	-13%	?	22%	13µM*	?	6.7*	?	?	13µM*
CN1CCN(C(c2ccc(Br)cc2)c2cc(Cl)c3cccnc3c2O)CC1 (stereo not given)	20%	?	?	-21%	?	5.3µM*	7.9*	3.2µM*	23µM*	?
